Test results published in PubChem BioAssay (EPA / NIEHS).
Inconclusive results are not listed. The source made the active and inactive calls. Rule for the calls, unless noted: active = hit-call score of the fitted dose curve at least 0.9, where 1 is the maximum; inactive = score below 0.9.

Tests used:
[1] = CCTE_Shafer_MEA_acute_LDH: CCTE's Lactate Dehydrogenase Assay for Cytotoxicity in the Neural Acute Assay, Shafer Lab (AID 2284086; active = hit-call score of the fitted dose curve at least 0.9, where 1 is the maximum;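 note: active means LDH release rises above DMSO vehicle level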)
In short: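 Cytotoxicity readout: spectrophotometric LDH activity in supernatant of rat primary cortical neurons, post-plating day 13 or 15, sampled after 40 min compound exposure; signal gain relative to DMSO baseline.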

[2] = CCTE_Shafer_MEA_acute_AB: CCTE's Alamar Blue Assay for Cytotoxicity in the Neural Acute Assay, Shafer Lab (AID 2284069; active = hit-call score of the fitted dose curve at least 0.9, where 1 is the maximum;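 note: active compounds lower the viability signal compared with DMSO wells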)
In short: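 Read-out: resazurin fluorescence (ex 544, em 590 nm) after CTB reagent at 1:6 dilution in fresh media. Cells: primary rat cortical neuron networks, DIV 13 or 15, chemically exposed on MEA plates; DMSO as negative control/baseline.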

DIO3 (gene 1735) = experiment: CCTE_GLTED_hDIO3: CCTE's human Deiodinase 3 (DIO3) Inhibition Assay, Great Lakes Toxicology and Ecology Division (GLTED) Lab (AID 2284055; active = hit-call score of the fitted dose curve at least 0.9, where 1 is the maximum;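 note: potency is for inhibition seen as loss of released iodide signal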)
In short: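 Steps: incubate adenovirus-produced hDIO3 with chemical for 3 hours; detect freed iodide via cerium-arsenic Sandell-Kolthoff colorimetry; compare with DMSO baseline.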

[3] = CCTE_Shafer_MEA_dev_interburst_interval_mean: CCTE's Neural Network Formation Assay for Mean Interburst Interval, Shafer Lab (AID 2284046);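 note: well-mean interburst interval of bursting electrodes as AUC over four recording days; curve fitted for decrease in interburst interval relative to DMSO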
In short: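 Rat cortical neurons, 1.5 x 10^5 cells/well, 48-well MEA; compound from day 0 through DIV 12, media and treatment renewed DIV 5/9. Recordings DIV 5, 7, 9, 12; well-mean interburst interval → trapezoidal AUC, loss direction vs DMSO.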

[4] = CCTE_Shafer_MEA_dev_inter_network_spike_interval_mean: CCTE's Neural Network Formation Assay for Mean Inter-network Spike Interval, Shafer Lab (AID 2284047)
In short: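 Primary rat cortical neurons on PEI-coated 48-well MEAs (16 electrodes/well) were exposed from plating day 0 to DIV 12, with dosing renewed at DIV 5 and 9. Recordings at DIV 5, 7, 9, 12 were collapsed by trapezoidal AUC, loss-of-signal fit vs DMSO.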

[5] = CCTE_Shafer_MEA_dev_network_spike_number: CCTE's Neural Network Formation Assay for Number of Network Spikes, Shafer Lab (AID 2284048);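 note: synchronized bursts across electrodes counted on days 5 7 9 12 and integrated as AUC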
In short: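 Rat cortical primary cultures on 48-well MEA (16 electrodes/well); continuous exposure DIV 0–12, full medium and treatment exchange DIV 5, 9. Readout: network spike count, AxIS adaptive detection, recordings DIV 5/7/9/12 collapsed to AUC; loss-of-signal fit, DMSO baseline.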

[6] = CCTE_Shafer_MEA_dev_network_spike_peak: CCTE's Neural Network Formation Assay for Mean Number of Electrodes in Network Spike, Shafer Lab (AID 2284049)
In short: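 Network-spike peak electrode count from recordings on days 5, 7, 9 and 12 was combined as trapezoidal area under the curve. Rat cortical cultures were treated continuously from plating, with compound renewed at each feed (DIV 5, 9); fits versus DMSO.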

[7] = CCTE_Shafer_MEA_dev_spike_duration_mean: CCTE's Neural Network Formation Assay for Mean Spike Duration, Shafer Lab (AID 2284051);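 note: mean network spike duration pooled as area under curve over DIV 5 to 12 recordings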
In short: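 Rat cortical primary cultures, 48-well MEA (16 electrodes/well); compound from plating, renewed DIV 5, 9. Network spike duration (AxIS adaptive detector) recorded DIV 5/7/9/12, combined as trapezoidal AUC; loss direction vs DMSO.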

[8] = CCTE_Shafer_MEA_dev_network_spike_duration_std: CCTE's Neural Network Formation Assay for Standard Deviation of Network Spike Duration, Shafer Lab (AID 2284052);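 note: area under curve of spike duration SD across recording days 5 to 12; hits are decreases in network spike duration SD versus DMSO vehicle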
In short: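 Rat cortical cultures, 1.5 x 10^5 cells/well, exposed continuously from plating to DIV 12 with media/compound renewal at DIV 5, 9. Spontaneous activity recorded DIV 5/7/9/12, AxIS adaptive spike detector; AUC across days; negative direction vs DMSO.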

[9] = CCTE_Shafer_MEA_dev_per_network_spike_spike_number_mean: CCTE's Neural Network Formation Assay for Mean Number of Spikes in a Network Spike, Shafer Lab (AID 2284053)
In short: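 Rat cortical primary cultures on 48-well MEA; compound from day 0, re-dosed with full media change DIV 5, 9. Recorded DIV 5, 7, 9, 12; spikes in 0.05 s window at network-spike peak ÷ total network spikes; AUC; loss vs DMSO.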

[10] = CCTE_Shafer_MEA_dev_per_network_spike_spike_percent: CCTE's Neural Network Formation Assay for Percent of Spikes in a Network Spike, Shafer Lab (AID 2284054)
In short: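 Read-out: percent of spikes falling in a 0.05 s window at network-spike peak, from spontaneous MEA recordings on days 5, 7, 9 and 12; trapezoidal AUC; loss of signal versus DMSO. Rat cortical cultures, compound present throughout.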

[11] = CCTE_Shafer_MEA_dev_mutual_information_norm: CCTE's Neural Network Formation Assay for Mutual Information Normalization, Shafer Lab (AID 2284091)
In short: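 Neurons from rat cortex were seeded at 1.5 x 10^5 cells/well onto PEI-coated MEAs in a laminin drop, then exposed to compound from day 0 for twelve days. Network recordings on four days gave mutual information, summarised by AUC relative to DMSO.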

[12] = CCTE_Shafer_MEA_dev_correlation_coefficient_mean: CCTE's Neural Network Formation Assay for Mean Correlation Coefficient, Shafer Lab (AID 2284093);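 for AC50: well mean pairwise spike train correlation integrated as AUC over recording days 5 to 12; potency fitted for loss of correlation relative to DMSO vehicle wells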
In short: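 Rat cortical cultures, 1.5 x 10^5 cells/well, dosed from day 0 for 12 days. Spontaneous spikes recorded DIV 5/7/9/12; electrode-pair correlation coefficients averaged, AUC taken. Fit in loss direction vs DMSO.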

[13] = CCTE_Shafer_MEA_dev_AB: CCTE's Alamar Blue Assay for Cytotoxicity in the Neural Network Formation Assay, Shafer Lab (AID 2284083; active = hit-call score of the fitted dose curve at least 0.9, where 1 is the maximum;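 note: resazurin reduction fluorescence as viability of cultured neurons; twelve days of exposure from plating with re-dosing on DIV 5 and 9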)
In short: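 Rat cortical primary cultures, 1.5 x 10^5 cells/well on MEA; continuous compound exposure over 12 days of network development, re-dosed with full medium change DIV 5 and 9. Alamar Blue fluorescence; loss of signal = cytotoxicity vs DMSO baseline.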

[14] = CCTE_Shafer_MEA_dev_LDH: CCTE's Lactate Dehydrogenase Assay for Cytotoxicity in the Neural Network Formation Assay, Shafer Lab (AID 2284068; active = hit-call score of the fitted dose curve at least 0.9, where 1 is the maximum;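 note: exposure for twelve days from plating with re-dosing on DIV 5 and 9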)
In short: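 Rat cortical primary neurons, MEA culture; dosing day 0–12, full medium plus compound exchange DIV 5, 9. Read-out: LDH enzyme activity, spectrophotometric. DMSO = negative control/baseline; signal loss → cytotoxicity.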

[15] = IUF_NPC1b_proliferation_BrdU_72hr: Leibniz Research Institute for Environmental Medicine (IUF) 72-hour Neural Progenitor Cell Bromodeoxyuridine (BrdU) Proliferation Assay (NPC1b) (AID 2284207)
In short: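 Luminescent BrdU ELISA measured DNA synthesis during the last 16 h of a 72 h exposure of primary human neural progenitor spheres grown with EGF and FGF. Signal was fitted relative to DMSO controls.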

SMILES: CCCCC(CC)COCC1CO1 (stereo not given)
- outcome [1]: inactive

SMILES: CCOC(=O)c1ccccc1C(=C1C=C(Br)C(=O)C(Br)=C1)c1cc(Br)c(O)c(Br)c1
- outcome [1]: inactive

SMILES: O=C(c1ccc(O)cc1)c1ccc(O)cc1O
- outcome [2]: inactive
- outcome [1]: inactive

SMILES: CCCCCCCC[N+](C)(CCCCCCCC)CCCCCCCC
- AC50 (DIO3 (gene 1735)): 3.85 µM (active)

SMILES: CCCCC/C=C\C/C=C\CCCCCCCC(=O)OC
- AC50 (DIO3 (gene 1735)): 16.8 µM (active)

SMILES: CC=CC(F)(F)C(F)(F)C(F)(F)F
- outcome [3]: inactive
- outcome [4]: inactive
- outcome [5]: inactive
- outcome [6]: inactive
- outcome [7]: inactive
- outcome [8]: inactive
- outcome [9]: inactive
- AC50 [10]: 3.82 µM (active)
- outcome [11]: inactive
- AC50 [12]: 3.71 µM (active)

SMILES: CCOC(F)(F)C(F)(F)C(F)(F)C(F)(F)F
- outcome [3]: inactive
- outcome [4]: inactive
- outcome [5]: inactive
- outcome [6]: inactive
- outcome [7]: inactive
- outcome [8]: inactive
- outcome [9]: inactive
- outcome [10]: inactive
- outcome [13]: inactive
- outcome [11]: inactive
- outcome [12]: inactive

SMILES: C=C[Si](OC(C)=O)(OC(C)=O)OC(C)=O
- outcome [1]: inactive

SMILES: CCO[Si](C)(OCC)OCC
- outcome [1]: inactive

SMILES: c1ccc2c(c1)ccc1cc3c(ccc4ccccc43)cc12
- outcome [3]: inactive
- outcome [4]: inactive
- outcome [5]: inactive
- outcome [6]: inactive
- outcome [7]: inactive
- outcome [8]: inactive
- outcome [9]: inactive
- outcome [10]: inactive
- outcome [14]: inactive
- outcome [11]: inactive
- outcome [12]: inactive

SMILES: CC1(C)S[C@@H]2[C@H](NC(=O)COc3ccccc3)C(=O)N2[C@H]1C(=O)O
- outcome [3]: inactive
- outcome [4]: inactive
- outcome [5]: inactive
- outcome [6]: inactive
- outcome [7]: inactive
- outcome [8]: inactive
- outcome [9]: inactive
- outcome [10]: inactive
- outcome [11]: inactive
- outcome [12]: inactive
- outcome [15]: inactive

SMILES: CC(C)C1=CC2=CC[C@@H]3[C@](C)(CCC[C@@]3(C)C(=O)O)[C@H]2CC1
- AC50 (DIO3 (gene 1735)): 79.8 µM (active)

SMILES: CN1C(=O)N(C)C(O)C1O (stereo not given)
- outcome [1]: inactive

SMILES: Nc1ccc(N)c(Cl)c1
- outcome [2]: inactive
- outcome [1]: inactive

SMILES: CCCCCCCCCCCCCOP(=O)(O)O
- AC50 (DIO3 (gene 1735)): 12 µM (active)

SMILES: O=C1CCCN1CCO
- outcome [1]: inactive

SMILES: Cc1ccc(N/N=c2\c(=O)cc/c(=N/Nc3ccc(S(=O)(=O)O)cc3)c2=O)c(C)c1
- AC50 (DIO3 (gene 1735)): 114 µM (active)

SMILES: CCCCC(CC)COC(=O)c1ccccc1O (stereo not given)
- outcome [1]: inactive

SMILES: COC(F)(F)C(F)(C(F)(F)F)C(F)(F)F
- outcome [3]: inactive
- outcome [4]: inactive
- outcome [5]: inactive
- outcome [6]: inactive
- outcome [7]: inactive
- outcome [8]: inactive
- outcome [9]: inactive
- outcome [10]: inactive
- outcome [11]: inactive
- outcome [12]: inactive

SMILES: O=S(=O)(O)c1ccccc1C=Cc1ccc(-c2ccc(C=Cc3ccccc3S(=O)(=O)O)cc2)cc1
- AC50 (DIO3 (gene 1735)): 100 µM (active)
